# Columns and labels:
# [1] = target: T1, Ephrin type-B receptor 1 (Homo sapiens) (UniProt P54762); details: at 10 µM
# T1 sequence (whole entry): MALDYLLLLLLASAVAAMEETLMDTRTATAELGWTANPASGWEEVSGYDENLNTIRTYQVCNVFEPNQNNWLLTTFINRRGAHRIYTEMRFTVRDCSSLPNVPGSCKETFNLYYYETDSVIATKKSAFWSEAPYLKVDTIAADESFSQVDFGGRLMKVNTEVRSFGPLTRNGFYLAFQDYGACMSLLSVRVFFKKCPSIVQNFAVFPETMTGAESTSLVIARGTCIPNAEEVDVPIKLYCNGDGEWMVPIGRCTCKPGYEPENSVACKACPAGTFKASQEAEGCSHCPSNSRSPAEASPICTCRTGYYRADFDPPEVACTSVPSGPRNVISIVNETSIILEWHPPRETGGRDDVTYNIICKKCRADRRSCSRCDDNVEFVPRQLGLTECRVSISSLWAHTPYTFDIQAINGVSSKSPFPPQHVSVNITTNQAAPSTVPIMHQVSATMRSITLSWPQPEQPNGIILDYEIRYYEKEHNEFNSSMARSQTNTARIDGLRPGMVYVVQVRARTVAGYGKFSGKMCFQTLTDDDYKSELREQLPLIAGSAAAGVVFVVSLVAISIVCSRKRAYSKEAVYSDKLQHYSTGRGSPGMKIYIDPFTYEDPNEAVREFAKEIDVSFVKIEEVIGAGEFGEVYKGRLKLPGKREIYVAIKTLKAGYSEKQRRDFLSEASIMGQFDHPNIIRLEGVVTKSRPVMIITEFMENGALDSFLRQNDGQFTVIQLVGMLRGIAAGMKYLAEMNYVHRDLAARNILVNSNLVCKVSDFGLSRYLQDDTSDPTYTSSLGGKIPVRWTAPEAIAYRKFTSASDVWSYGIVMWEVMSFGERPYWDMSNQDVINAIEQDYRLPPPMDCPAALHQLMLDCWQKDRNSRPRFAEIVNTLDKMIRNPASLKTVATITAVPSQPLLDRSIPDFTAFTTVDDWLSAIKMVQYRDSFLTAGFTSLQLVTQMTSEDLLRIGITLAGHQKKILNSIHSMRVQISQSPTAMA
# [2] = target: T2, Ephrin type-B receptor 2 (Homo sapiens) (UniProt P29323); details: at 1 µM
# T2 sequence (whole entry): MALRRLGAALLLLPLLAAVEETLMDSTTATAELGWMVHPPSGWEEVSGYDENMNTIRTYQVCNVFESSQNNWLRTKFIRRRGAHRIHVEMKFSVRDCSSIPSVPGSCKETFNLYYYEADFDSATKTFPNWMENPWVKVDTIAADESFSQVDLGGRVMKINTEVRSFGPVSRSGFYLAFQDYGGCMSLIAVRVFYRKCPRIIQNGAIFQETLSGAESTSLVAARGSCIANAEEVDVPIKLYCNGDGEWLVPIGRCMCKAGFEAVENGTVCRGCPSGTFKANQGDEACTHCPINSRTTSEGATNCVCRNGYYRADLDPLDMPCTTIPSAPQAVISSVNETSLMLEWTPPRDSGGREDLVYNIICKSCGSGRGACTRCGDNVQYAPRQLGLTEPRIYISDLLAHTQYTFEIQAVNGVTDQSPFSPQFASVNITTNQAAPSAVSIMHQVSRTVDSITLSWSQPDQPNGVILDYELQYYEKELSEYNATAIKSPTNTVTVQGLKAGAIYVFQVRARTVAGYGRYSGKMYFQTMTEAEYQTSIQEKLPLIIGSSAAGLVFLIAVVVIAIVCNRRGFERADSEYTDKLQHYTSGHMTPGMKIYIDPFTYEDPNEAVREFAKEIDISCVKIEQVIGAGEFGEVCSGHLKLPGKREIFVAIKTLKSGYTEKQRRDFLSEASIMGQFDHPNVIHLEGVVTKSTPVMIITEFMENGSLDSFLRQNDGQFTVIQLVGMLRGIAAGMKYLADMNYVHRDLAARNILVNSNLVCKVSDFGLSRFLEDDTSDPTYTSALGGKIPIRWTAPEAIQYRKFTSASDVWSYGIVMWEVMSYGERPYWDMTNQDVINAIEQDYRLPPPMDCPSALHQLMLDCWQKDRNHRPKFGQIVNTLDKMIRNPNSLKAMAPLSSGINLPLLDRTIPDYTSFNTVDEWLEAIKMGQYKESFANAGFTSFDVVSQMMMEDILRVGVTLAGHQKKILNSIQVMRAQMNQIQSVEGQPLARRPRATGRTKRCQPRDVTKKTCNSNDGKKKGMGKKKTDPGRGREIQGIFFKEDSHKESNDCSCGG
# [3] = target: T2, Ephrin type-B receptor 2 (Homo sapiens); details: at 10 µM
# [4] = target: T3, Ephrin type-B receptor 3 (Homo sapiens) (UniProt P54753); details: at 1 µM
# T3 sequence (whole entry): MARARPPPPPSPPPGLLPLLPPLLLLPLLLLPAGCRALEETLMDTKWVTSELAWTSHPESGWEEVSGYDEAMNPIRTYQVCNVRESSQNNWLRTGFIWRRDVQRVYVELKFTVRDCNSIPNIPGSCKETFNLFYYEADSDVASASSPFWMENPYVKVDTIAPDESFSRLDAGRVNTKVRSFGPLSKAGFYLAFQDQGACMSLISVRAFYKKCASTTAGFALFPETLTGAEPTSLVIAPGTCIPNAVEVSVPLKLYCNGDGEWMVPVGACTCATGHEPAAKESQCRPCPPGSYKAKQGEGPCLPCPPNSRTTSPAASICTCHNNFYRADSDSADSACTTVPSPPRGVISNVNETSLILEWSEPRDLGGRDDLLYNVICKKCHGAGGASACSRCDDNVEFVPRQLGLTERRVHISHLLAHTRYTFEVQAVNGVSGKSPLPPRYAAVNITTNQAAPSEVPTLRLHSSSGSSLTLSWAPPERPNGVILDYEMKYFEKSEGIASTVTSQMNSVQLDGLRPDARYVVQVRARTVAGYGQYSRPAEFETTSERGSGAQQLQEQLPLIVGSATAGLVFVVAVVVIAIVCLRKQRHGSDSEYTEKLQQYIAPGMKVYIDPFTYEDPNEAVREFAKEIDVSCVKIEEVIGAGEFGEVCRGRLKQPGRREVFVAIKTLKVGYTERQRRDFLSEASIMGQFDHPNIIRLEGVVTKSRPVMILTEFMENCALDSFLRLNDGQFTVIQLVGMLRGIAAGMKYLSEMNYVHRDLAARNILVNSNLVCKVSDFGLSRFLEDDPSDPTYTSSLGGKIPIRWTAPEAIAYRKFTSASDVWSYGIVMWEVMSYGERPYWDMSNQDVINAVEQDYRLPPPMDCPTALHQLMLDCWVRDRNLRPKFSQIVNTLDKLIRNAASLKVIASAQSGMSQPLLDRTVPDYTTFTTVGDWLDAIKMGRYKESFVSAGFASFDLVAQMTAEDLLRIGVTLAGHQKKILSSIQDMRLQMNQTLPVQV
# [5] = target: T3, Ephrin type-B receptor 3 (Homo sapiens); details: at 10 µM
# [6] = target: T4, Ephrin type-B receptor 4 (Homo sapiens) (UniProt P54760); details: at 1 µM
# T4 sequence (whole entry): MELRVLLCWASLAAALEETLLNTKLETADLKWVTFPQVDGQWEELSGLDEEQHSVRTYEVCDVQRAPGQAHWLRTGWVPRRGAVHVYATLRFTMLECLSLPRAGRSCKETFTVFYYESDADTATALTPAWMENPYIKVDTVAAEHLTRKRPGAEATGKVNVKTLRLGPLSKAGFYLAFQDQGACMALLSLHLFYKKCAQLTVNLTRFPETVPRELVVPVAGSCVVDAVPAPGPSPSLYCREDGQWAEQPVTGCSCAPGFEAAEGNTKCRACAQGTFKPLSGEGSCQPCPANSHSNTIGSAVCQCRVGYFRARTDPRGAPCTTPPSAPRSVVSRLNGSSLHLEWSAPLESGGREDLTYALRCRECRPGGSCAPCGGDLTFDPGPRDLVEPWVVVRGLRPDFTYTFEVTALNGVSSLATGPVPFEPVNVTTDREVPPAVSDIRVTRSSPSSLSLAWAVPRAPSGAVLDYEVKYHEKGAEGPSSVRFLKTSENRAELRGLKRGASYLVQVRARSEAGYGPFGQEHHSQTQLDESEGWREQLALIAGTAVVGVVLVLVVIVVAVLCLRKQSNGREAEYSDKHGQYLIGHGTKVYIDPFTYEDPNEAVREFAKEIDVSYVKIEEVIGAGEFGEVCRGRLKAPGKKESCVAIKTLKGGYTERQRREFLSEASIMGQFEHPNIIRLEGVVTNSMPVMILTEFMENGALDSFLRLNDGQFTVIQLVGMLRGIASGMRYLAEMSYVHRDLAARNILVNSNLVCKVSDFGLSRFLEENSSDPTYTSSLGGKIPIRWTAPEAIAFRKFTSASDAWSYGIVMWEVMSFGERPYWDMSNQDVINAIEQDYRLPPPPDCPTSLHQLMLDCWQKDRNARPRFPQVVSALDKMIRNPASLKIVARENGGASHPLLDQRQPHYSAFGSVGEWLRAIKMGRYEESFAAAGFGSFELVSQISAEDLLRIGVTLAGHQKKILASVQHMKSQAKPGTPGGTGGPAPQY
# [7] = target: T4, Ephrin type-B receptor 4 (Homo sapiens); details: at 10 µM
# [8] = target: Receptor tyrosine-protein kinase erbB-4 (Homo sapiens) (UniProt Q15303); details: at 1 µM
# [9] = target: Receptor tyrosine-protein kinase erbB-4 (Homo sapiens) (UniProt Q15303); details: at 10 µM
# [10] = target: Focal adhesion kinase 1 (Homo sapiens) (UniProt Q05397); details: at 1 µM
# Chain of Focal adhesion kinase 1 (Homo sapiens) (Q05397 2-1052 limits assumed): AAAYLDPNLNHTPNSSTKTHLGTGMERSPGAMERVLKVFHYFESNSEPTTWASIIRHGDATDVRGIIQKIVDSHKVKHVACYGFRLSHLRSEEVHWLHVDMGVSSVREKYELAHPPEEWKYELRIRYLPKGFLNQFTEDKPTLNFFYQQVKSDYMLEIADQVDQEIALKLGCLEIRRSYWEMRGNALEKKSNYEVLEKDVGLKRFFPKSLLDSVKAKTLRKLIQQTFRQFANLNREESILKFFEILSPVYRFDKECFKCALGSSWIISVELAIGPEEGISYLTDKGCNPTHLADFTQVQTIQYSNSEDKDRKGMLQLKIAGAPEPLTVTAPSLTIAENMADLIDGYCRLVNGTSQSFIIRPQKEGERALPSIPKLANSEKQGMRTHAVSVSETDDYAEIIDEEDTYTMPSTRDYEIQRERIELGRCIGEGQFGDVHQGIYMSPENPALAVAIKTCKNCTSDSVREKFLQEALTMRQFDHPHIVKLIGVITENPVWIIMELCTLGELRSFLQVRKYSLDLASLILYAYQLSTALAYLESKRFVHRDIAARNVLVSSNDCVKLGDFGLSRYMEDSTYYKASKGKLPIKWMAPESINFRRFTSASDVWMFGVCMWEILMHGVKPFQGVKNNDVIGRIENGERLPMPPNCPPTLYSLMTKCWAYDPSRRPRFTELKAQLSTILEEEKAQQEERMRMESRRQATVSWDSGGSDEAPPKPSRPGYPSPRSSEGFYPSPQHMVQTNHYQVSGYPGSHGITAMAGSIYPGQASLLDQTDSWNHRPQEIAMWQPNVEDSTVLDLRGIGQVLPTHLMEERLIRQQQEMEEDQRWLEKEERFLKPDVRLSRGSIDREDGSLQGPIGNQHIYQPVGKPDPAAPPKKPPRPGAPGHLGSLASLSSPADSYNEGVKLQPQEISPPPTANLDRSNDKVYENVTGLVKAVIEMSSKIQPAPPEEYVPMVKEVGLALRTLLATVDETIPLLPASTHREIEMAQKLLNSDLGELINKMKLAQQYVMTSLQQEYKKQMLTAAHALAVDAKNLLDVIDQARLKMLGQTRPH
# Chain of Receptor tyrosine-protein kinase erbB-4 (Homo sapiens) (Q15303 whole entry): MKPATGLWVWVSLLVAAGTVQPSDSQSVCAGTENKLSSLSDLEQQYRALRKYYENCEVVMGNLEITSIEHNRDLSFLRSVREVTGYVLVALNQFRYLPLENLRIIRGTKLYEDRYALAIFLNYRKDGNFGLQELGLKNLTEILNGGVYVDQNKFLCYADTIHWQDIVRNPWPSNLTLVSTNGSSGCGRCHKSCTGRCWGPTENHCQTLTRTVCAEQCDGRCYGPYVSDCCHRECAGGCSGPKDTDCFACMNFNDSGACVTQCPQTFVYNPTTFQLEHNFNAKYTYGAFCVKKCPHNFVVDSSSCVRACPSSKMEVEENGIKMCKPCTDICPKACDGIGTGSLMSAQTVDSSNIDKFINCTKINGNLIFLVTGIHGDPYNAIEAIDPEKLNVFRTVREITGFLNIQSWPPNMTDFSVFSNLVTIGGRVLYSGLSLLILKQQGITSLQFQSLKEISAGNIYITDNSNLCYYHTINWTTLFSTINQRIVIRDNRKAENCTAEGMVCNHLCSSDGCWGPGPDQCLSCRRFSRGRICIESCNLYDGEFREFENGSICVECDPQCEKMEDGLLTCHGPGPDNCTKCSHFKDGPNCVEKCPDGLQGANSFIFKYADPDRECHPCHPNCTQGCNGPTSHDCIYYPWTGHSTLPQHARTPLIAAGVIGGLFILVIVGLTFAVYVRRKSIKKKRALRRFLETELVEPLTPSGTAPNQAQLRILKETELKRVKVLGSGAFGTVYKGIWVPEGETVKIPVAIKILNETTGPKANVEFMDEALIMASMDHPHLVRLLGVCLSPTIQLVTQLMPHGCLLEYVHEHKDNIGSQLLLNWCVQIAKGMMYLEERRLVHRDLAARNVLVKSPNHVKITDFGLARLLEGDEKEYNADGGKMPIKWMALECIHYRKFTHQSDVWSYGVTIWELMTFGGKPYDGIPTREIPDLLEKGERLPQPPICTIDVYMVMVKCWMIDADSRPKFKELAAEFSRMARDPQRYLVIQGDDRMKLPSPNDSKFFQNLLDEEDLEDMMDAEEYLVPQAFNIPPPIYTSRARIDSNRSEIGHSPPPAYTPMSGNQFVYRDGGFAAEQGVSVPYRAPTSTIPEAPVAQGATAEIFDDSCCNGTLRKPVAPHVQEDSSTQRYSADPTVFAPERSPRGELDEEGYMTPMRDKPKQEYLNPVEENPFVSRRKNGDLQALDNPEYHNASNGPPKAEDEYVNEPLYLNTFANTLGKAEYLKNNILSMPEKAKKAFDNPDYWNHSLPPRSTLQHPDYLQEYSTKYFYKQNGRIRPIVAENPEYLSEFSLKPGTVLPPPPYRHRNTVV
smiles,measurement,setting,value
C[S+]([O-])c1ccc(-c2nc(-c3ccc(F)cc3)c(-c3ccncc3)[nH]2)cc1 (stereo not given),residual activity,[1],56%
same,residual activity,[2],101%
same,residual activity,[3],61%
same,residual activity,[4],114% (inactive)
same,residual activity,[5],105%
same,residual activity,[6],107%
same,residual activity,[7],41%
same,residual activity,[8],115%
same,residual activity,[9],82%
same,residual activity,[10],125%
